The panel holds about 83,000 compounds, 20% with a hit somewhere; the sample as a whole holds those more often.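 Compound tested at a single concentration for 48 hours in 96-well plates; a percent growth value below 10 was scored as active.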 Values without a mark were called inactive. Active and inactive are the calls of the source.
These molecules were tested on NCI/ADR-RES ovarian (assay: NCI-60 one-dose screen, 48 h (100 = growth as untreated, 0 = no growth, -100 = all killed)). Details: 10 µM unless noted.
Protocol: Growth inhibition of the NCI/ADR-RES human […] tumor cell line is measured as a screen for anti-cancer activity. Cells are grown in 96 well plates and exposed to the test compound for 48 hours. Compounds are tested at a single concentration, which is 10^-5 M for most compounds. The reported endpoint is percent growth (GI% or GIPRCNT), where numbers from 0 - 100% represent growth inhibition, and numbers from -100% - 0 represent cell death. For example, a value of 40 represents 60% growth inhibition. A value of 0 means no net growth occurred over the course of the experiment. A value of -40 indicates 40% of cells at the beginning of the experiment died by the end of the experiment. A value of -100 means all cells are dead at the end of the experiment.
NCI-60 Human Tumor Cell Lines Screen was performed using the standard one-dose NCI protocol, which is described in more detail at https://dtp.cancer.gov/discovery_development/nci-60/default.htm.
Compounds with GIPRCNT values below 10 were considered active. Activity score was based on GIPRCNT using the following formula: […]
Score is 0 for GIPRCNT values of 100 or above, 50 for GIPRCNT values of 0, and 100 for GIPRCNT values of -100.

SMILES | growth
COc1cc(C(=O)N2CCN(C(=O)c3cc(OC)c(OCc4ccccc4)cc3N)CC2)c(N)cc1OCc1ccccc1 | 98.7%
COc1ccc(-c2[nH]c3ccccc3c2/C=C(\C#N)S(=O)(=O)c2ccccc2)cc1 | 0.134% (active)
O[C@@H]1CCO[C@H](c2ccc3ccccc3c2)C1 | 106%
COc1ccc(C2=NN(C(=O)COc3ccc(Cl)cc3)C(O)(c3cc(F)c(Cl)cc3Cl)C2)cc1OC (stereo not given) | 19.9%
O=C(Nc1cccc(-n2ccc3c(NC(=O)c4ccccc4)nccc32)c1)Nc1cc(C(F)(F)F)cc(C(F)(F)F)c1 | -30.5% (active)
CCOc1ccc(Cc2nccc3cc(OCC)c(OCC)cc23)cc1OCC | 65.3%
CC(C)(C)C(=O)Nc1nc2c(s1)CCc1ccn(S(=O)(=O)c3ccccc3)c1-2 | 85.7%
COc1ccc(Cl)cc1NC(=O)c1cc2c(n1C)-c1nc(NC(=O)C(C)C)sc1CC2 | 90.5%
COc1ccc(Cl)cc1NC(=O)c1cc2c([nH]1)-c1nc(NC(=O)C(C)C)sc1CC2 | 93.9%
O=C(Nc1ccc(Cl)c(Cl)c1)Nc1ccc(Cl)c([N+](=O)[O-])c1 | -7.67% (active)
CC(=O)N[C@@H](CNC(=O)c1cc(NC(=O)c2cc(NC(=O)c3cc(NC(=O)c4nccn4C)cn3C)cn2C)cn1C)CC(=O)Nc1cn(C)c(C(=O)Nc2cc(C(=O)Nc3cc(C(=O)Nc4cc(C(=O)NCCCN(C)CCCNC(=O)c5cccc(C(=O)O)c5)n(C)c4)n(C)c3)n(C)c2)n1 | 87.4%
NC(CSC(c1ccccc1)(c1ccccc1)c1ccc(F)cc1)C(=O)O (stereo not given) | 37.5%
O=C(NCCNc1nccc(-c2c(-c3cccc(O)c3)nc3sccn23)n1)Nc1cc(C(F)(F)F)cc(C(F)(F)F)c1 | 87.8%
Cc1[nH]n(C(=O)c2ccncc2)c(=O)c1N=Nc1ccc(S(=O)(=O)Nc2ccncn2)cc1 | 114%
C[C@@H]1CC2C3C[C@H](F)C4=CC(=O)C=C[C@]4(C)[C@@]3(F)[C@@H](O)C[C@]2(C)[C@@]1(O)C(=O)CO (stereo not given in full) | 83.1%
Clc1ccc(CN2COc3c(ccc4cccnc34)C2)cc1Cl | -19% (active)
Nc1nc(Cl)cc(NCCCCNc2cc(Cl)nc(N)n2)n1 | 107%
O=C(Nc1ccc(-n2ccc3c(NC(=O)c4ccccc4)nccc32)cc1)c1ccc(Cl)c(C(F)(F)F)c1 | 22.9%
Cc1ccn2cc(Cc3cc(=O)oc4c3ccc3ccccc34)c(=O)nc2c1 | 105%
C[C@]12CC[C@@H]3c4ccc(O)c(N)c4CC[C@H]3[C@@H]1CC[C@@H]2O | 105%

SMILES | growth
Nc1ncnc2c1c(-c1ccc(Oc3ccccc3)cc1)nn2C[C@@H]1SSC[C@H]1O | 48.3%
Cc1ccc(/C=C2/C(=O)Nc3cc(Cl)c(-c4csc(N)n4)cc32)cc1 | 82.9%
FC(F)(F)c1cccc([Si](F)(c2cccc(C(F)(F)F)c2)c2cccc(C(F)(F)F)c2)c1 | 72.6%
CCCN1C(=O)CSC1=Nc1ccc2cc3ccc(N=C4SCC(=O)N4CCC)cc3nc2c1 | 24.5%
O=c1c2ccccc2[nH]n1Cc1ccc2c(c1)OCO2 | 113%
O=C(Nc1ccccc1F)Nc1ccccc1Cl | 88.9%
Nc1ncnc2c1ccn2-c1cccc(NC(=O)c2cccc(C(F)(F)F)c2)c1 | 78.4%
C=CCn1c(SCC(=O)Nc2ccc(/C(C)=N\O)cc2)nnc1-c1cc(-c2ccc(OC)cc2)nc2ccccc12 | 13.7%
C=C1C(=O)O[C@H]2[C@H]1CC/C(COC(=O)c1ccc3ccccc3c1)=C\CC[C@@]1(C)O[C@@H]21 | -37.7% (active)
O=C(Nc1cccc([N+](=O)[O-])c1)c1ccc2ccccc2c1O | 53.1%
COc1cc(/C=C/C(=O)c2ccc(Oc3ncnc4ccccc34)cc2)cc(OC)c1OC | 70.3%
COc1cccc(-c2nc3sccn3c2-c2ccnc(NCCNC(=O)c3ccccc3)n2)c1 | 70.5%
CC(C)(C)C(=O)/C=c1/[nH]c(=O)/c(=C/c2ccccc2O)s1 | 47.1%
O=S(=O)(CCN1CCOCC1)Nc1cc(-c2ccc3ncnc(Nc4ccc(F)c(Cl)c4)c3c2)cnc1Cl | 48.6%
Cc1nssc1=S | 96.6%
c1cncc(-c2nc3ccccc3[nH]2)c1 | 96.1%
Cc1cc(NCCN(C(C)C)C(C)C)nc(/N=C(\N)Nc2ccc(Cl)c(C(F)(F)F)c2)n1 | -41.1% (active)
O=C(COc1ccc(Cl)cc1Cl)N1N=C(c2ccc(Cl)cc2Cl)CC1(O)c1cc(F)c(Cl)cc1Cl (stereo not given) | 106%
CC(C)CNCC(O)COc1ccc(C(C)(C)c2ccc(OCC(O)CNCC(C)C)cc2)cc1 (stereo not given) | 86.7%
S=C=NP1(N=C=S)=NP(N=C=S)(N=C=S)=NP(N=C=S)(N=C=S)=NP(N=C=S)(N=C=S)=N1 (stereo not given) | 107%

Source: PubChem BioAssay (NCI)
